For test [1], the target named is Mitogen-activated protein kinase 3 (Homo sapiens) (UniProt P27361). The note with it: at 1 µM.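 Note: values are mean percent inhibition of MAPK3.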
The target in test [2] is SRSF protein kinase 3 (Homo sapiens) (UniProt Q9UPE1). Particulars: at 0.1 µM.
The target is the same in test [3]. The note with it: at 1 µM.
The target of test [4] is Mitogen-activated protein kinase 14 (Homo sapiens) (UniProt Q16539). Particulars: at 0.1 µM.
Test [5] has the same target. Particulars: at 1 µM.
Test [6] has as its target Mitogen-activated protein kinase 11 (Homo sapiens) (UniProt Q15759). The note with it: at 0.1 µM.
Test [7] shares this target. Particulars: at 1 µM.
The target of test [8] is T1, Mitogen-activated protein kinase 13 (Homo sapiens) (UniProt O15264).
T1 sequence (whole entry): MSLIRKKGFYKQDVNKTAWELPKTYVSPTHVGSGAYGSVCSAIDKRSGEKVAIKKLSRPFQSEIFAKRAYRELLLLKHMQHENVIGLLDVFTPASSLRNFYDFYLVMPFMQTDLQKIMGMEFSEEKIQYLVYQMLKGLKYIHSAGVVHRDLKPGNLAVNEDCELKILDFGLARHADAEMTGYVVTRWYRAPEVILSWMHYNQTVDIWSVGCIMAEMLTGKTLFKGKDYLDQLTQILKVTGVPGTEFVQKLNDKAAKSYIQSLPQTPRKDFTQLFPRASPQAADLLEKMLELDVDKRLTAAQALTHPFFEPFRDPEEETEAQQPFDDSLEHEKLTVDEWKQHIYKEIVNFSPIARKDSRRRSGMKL
The note with it: at 0.1 µM.

Test [9] has as its target T1, Mitogen-activated protein kinase 13 (Homo sapiens). The note with it: at 1 µM.
Test [10] addresses T2, Mitogen-activated protein kinase 12 (Homo sapiens) (UniProt P53778).
T2 sequence (whole entry): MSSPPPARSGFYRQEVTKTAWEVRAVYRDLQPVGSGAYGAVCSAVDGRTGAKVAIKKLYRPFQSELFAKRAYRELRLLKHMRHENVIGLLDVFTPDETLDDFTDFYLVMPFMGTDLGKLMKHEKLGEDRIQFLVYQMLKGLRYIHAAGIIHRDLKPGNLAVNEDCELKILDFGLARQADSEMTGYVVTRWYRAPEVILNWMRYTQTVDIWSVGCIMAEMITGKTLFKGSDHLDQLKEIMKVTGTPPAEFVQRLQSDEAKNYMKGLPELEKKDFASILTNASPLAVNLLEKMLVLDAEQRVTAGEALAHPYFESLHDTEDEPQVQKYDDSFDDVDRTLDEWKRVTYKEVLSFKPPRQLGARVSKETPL
The note with it: at 0.1 µM.

Test [11] concerns the target T2, Mitogen-activated protein kinase 12 (Homo sapiens). Particulars: at 1 µM.
The target of test [12] is SRSF protein kinase 1 (Homo sapiens) (UniProt Q96SB4). The note with it: at 0.1 µM.
For test [13] the target is unchanged. Particulars: at 1 µM.
Test [14] concerns the target Phosphatidylinositol 4,5-bisphosphate 3-kinase catalytic subunit alpha isoform (Homo sapiens) (UniProt P42336). Particulars: at 0.1 µM.
The target is the same in test [15]. Particulars: at 1 µM.
Test [16] concerns the target T3, Phosphatidylinositol 4,5-bisphosphate 3-kinase catalytic subunit delta isoform (Homo sapiens) (UniProt O00329).
T3 sequence (whole entry): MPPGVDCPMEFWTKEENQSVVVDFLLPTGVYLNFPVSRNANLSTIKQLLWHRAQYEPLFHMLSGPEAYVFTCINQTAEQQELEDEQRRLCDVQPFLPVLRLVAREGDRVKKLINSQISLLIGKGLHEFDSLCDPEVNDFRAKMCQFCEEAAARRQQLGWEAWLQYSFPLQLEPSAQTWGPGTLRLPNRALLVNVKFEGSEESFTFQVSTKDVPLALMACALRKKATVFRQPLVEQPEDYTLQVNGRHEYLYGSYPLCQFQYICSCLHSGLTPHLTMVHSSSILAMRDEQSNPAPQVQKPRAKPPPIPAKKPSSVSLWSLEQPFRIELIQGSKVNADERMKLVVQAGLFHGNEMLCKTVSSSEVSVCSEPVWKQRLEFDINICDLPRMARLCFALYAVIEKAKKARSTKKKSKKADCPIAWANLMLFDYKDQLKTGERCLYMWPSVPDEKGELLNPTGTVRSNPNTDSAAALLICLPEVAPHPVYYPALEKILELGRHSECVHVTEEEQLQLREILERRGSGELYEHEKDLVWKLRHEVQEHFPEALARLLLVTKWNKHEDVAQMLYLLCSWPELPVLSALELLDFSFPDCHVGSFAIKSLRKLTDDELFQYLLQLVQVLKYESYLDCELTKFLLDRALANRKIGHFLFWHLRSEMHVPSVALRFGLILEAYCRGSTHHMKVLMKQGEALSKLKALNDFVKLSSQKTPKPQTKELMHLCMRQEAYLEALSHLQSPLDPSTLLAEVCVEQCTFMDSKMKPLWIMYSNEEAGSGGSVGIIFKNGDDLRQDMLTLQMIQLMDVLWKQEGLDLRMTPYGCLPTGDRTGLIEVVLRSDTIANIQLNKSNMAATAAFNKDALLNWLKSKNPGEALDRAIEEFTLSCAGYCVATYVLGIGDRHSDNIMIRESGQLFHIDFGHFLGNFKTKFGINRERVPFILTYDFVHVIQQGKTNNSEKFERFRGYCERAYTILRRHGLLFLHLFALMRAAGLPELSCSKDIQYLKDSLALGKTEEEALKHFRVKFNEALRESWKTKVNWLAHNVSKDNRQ
Particulars: at 0.1 µM.

Test [17] concerns the target T3, Phosphatidylinositol 4,5-bisphosphate 3-kinase catalytic subunit delta isoform (Homo sapiens). Particulars: at 1 µM.
In test [18] the target is Phosphatidylinositol 4-kinase beta (Homo sapiens) (UniProt Q9UBF8). The note with it: at 0.1 µM.
For test [19] the target is unchanged. The note with it: at 1 µM.
Test [20] addresses Sphingosine kinase 1 (Homo sapiens) (UniProt Q9NYA1). The note with it: at 0.1 µM.

The values below come from ChEMBL document CHEMBL1961873, “Compounds: GSK PKIS; Assays: Nanosyn kinase panel” (2012).

For orientation: inhibition means the relative decrease from the control value, in per cent.

Sequence of Mitogen-activated protein kinase 14 (Homo sapiens) (Q16539 whole entry): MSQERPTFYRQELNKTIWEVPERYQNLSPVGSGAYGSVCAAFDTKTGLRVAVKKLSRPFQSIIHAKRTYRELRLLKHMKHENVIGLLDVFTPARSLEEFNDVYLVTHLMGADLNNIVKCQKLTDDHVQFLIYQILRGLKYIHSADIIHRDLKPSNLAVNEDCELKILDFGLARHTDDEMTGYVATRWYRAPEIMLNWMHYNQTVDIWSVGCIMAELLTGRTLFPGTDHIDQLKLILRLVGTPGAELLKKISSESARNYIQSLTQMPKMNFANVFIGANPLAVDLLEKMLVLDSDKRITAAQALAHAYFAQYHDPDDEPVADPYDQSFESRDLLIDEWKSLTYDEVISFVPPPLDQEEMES
Sequence of SRSF protein kinase 3 (Homo sapiens) (Q9UPE1 whole entry): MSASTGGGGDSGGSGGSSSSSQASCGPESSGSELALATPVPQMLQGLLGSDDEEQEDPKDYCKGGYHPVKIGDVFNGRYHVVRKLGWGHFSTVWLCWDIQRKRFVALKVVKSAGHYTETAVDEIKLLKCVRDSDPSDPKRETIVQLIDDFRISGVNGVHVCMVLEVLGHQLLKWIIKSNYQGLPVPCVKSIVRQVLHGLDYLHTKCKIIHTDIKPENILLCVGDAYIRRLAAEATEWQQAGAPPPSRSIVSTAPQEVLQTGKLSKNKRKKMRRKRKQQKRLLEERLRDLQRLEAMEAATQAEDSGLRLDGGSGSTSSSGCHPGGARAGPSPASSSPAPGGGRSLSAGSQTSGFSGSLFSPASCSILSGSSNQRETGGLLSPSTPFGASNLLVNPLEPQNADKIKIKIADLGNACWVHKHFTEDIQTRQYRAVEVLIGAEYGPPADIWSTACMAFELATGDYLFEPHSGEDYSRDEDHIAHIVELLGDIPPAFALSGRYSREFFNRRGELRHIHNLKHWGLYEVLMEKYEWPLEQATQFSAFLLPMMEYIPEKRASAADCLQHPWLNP
Sequence of Phosphatidylinositol 4-kinase beta (Homo sapiens) (Q9UBF8 2-816 limits assumed): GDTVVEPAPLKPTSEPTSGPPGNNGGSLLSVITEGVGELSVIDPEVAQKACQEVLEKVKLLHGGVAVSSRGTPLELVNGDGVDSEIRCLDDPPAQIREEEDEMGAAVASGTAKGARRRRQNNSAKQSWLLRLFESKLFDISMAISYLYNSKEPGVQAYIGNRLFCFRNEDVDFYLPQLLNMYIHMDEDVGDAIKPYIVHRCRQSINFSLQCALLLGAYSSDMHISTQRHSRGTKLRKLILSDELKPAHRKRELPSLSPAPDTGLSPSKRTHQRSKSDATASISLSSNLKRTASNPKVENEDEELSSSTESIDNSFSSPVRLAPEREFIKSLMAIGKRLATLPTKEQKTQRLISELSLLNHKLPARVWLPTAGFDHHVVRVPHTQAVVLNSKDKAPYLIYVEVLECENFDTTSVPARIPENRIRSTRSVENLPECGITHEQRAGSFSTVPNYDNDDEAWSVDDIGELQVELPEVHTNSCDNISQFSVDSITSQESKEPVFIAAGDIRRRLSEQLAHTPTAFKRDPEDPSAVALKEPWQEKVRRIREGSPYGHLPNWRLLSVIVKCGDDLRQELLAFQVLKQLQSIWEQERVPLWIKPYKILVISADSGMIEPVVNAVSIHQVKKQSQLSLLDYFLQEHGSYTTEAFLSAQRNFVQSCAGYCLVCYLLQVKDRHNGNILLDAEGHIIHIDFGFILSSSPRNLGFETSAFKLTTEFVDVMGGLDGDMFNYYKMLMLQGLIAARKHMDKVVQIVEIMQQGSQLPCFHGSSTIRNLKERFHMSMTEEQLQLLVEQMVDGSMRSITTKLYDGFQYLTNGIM
Sequence of Mitogen-activated protein kinase 3 (Homo sapiens) (P27361 whole entry): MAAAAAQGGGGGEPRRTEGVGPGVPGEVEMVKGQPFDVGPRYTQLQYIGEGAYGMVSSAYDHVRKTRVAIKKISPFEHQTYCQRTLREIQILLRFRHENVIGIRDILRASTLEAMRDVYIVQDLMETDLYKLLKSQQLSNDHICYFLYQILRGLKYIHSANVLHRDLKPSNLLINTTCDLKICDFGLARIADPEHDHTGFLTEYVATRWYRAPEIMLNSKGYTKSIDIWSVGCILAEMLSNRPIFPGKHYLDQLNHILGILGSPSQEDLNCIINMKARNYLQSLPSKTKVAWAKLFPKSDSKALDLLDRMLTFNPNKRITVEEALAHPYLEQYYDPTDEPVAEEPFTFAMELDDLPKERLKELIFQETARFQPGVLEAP
Sequence of Mitogen-activated protein kinase 11 (Homo sapiens) (Q15759 whole entry): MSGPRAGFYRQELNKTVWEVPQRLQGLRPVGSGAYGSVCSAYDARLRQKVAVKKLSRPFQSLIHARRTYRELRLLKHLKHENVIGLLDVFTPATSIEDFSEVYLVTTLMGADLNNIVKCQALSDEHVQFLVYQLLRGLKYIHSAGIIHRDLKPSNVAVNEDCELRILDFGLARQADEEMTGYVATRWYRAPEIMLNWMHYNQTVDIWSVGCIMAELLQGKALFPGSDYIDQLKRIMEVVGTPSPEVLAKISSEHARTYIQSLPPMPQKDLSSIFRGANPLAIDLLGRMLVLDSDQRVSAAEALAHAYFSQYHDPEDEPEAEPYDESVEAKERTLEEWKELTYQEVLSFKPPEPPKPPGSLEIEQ
Sequence of SRSF protein kinase 1 (Homo sapiens) (Q96SB4 whole entry): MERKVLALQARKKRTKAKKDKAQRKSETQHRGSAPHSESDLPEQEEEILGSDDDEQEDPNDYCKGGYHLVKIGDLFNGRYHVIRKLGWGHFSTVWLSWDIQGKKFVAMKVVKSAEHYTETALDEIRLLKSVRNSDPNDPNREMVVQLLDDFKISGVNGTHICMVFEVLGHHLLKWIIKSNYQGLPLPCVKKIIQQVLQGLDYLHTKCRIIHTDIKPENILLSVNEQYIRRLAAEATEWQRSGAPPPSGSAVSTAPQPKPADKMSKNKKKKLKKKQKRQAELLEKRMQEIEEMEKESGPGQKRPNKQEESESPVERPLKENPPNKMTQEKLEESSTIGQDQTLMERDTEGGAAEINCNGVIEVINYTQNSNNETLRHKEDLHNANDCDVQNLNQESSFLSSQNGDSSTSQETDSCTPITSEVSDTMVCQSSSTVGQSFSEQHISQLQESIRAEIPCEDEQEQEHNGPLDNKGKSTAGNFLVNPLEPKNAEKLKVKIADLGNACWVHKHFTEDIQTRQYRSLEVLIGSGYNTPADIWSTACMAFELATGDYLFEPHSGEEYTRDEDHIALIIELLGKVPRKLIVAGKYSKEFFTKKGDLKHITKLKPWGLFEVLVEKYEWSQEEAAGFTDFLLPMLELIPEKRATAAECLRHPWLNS
Sequence of Phosphatidylinositol 4,5-bisphosphate 3-kinase catalytic subunit alpha isoform (Homo sapiens) (P42336 whole entry, canonical isoform): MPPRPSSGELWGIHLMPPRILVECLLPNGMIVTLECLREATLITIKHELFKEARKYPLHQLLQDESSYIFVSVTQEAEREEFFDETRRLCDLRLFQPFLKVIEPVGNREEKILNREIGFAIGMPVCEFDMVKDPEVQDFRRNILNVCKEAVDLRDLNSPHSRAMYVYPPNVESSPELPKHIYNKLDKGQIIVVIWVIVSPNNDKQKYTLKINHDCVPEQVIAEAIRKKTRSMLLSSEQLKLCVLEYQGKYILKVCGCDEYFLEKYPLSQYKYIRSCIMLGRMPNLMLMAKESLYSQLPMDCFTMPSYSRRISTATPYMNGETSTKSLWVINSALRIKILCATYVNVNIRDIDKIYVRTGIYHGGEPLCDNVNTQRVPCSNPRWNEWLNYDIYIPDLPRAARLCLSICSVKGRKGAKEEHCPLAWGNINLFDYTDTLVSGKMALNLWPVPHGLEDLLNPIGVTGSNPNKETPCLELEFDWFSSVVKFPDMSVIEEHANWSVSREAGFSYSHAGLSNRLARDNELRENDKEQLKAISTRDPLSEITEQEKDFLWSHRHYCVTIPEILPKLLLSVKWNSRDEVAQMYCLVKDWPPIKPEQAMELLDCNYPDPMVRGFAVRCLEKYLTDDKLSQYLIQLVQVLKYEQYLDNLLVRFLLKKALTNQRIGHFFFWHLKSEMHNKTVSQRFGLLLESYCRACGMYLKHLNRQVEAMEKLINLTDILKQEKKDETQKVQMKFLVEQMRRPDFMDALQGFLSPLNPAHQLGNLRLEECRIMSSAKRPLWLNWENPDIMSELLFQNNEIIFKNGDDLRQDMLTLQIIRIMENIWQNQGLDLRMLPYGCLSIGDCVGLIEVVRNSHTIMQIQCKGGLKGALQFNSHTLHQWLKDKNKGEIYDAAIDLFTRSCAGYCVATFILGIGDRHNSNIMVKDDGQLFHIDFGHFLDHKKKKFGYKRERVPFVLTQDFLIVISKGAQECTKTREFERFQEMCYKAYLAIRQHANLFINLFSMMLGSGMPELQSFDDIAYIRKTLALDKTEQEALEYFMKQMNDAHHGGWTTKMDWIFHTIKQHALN
Sequence of Sphingosine kinase 1 (Homo sapiens) (Q9NYA1 whole entry): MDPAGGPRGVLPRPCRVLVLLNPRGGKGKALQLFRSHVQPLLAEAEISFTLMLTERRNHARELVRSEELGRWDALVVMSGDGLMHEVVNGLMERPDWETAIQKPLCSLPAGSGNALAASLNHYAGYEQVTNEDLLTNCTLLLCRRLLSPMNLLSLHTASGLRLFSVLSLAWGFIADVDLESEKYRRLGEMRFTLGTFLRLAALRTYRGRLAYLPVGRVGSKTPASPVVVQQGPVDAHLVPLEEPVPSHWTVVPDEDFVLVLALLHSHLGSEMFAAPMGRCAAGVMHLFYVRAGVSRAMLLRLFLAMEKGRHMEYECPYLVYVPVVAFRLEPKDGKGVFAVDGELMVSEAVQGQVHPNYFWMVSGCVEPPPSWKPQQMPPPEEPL

Turning to `COc1ccc(C2=C(N3CCc4ccccc43)C(=O)NC2=O)cc1`, the inhibition was determined as 5.25% in test [1]; 0.52% in [2]; 1.43% in test [3]; 3.41% in [4]; 12.2% in [5]; 4.81% in test [6]. For the same compound, the inhibition is 8.67% in [7]; -0.17% in [8]; 3.67% in test [9]; 12% in test [10]; 3.4% in [11]; -1.12% in test [12]. Further, the inhibition in [13] was 0.76%; in [14], 6.53%; in test [15], 12.6%; in [16], 5.26%; in test [17], 9.11%; in [18] it was 3.23%. Besides, the values for the inhibition in test [19] and in [20] were -7.57% and 0.25%, respectively.
Turning to `CS(=O)(=O)CCNCc1cc(-c2cc3c(Nc4ccc(OCc5cccc(F)c5)c(Cl)c4)ncnc3s2)cs1`, the inhibition in test [1] is 4.92%; in test [2], 0.81%; in test [3] it was -0.39%; in test [4], 7.29%; in [5], 8.32%; in [6], 1.8%. Besides, the inhibition in test [7] is 3.36%; in test [8] it was 5.45%; in test [9], 6.67%; in test [10], 4.58%; in test [11], 6%; in [12] it was -3.5%. Also, the inhibition is -2.78% in test [13]; 4.7% in test [14]; 5.78% in test [15]; 0.67% in [16]; 7.33% in [17]; -1.24% in [18]. Also, the figures for the inhibition in [19] and in test [20] were 3.94% and 1.57%, respectively.
As to `COc1cc(Nc2ncc3c(C)nc(-c4cccc(Oc5ccccc5)c4)n3n2)cc(OC)c1OC`, the inhibition worked out at 5.07% in [1]; 0.17% in test [2]; 1.56% in test [3]; 0.66% in [4]; 4.12% in [5]; 0.51% in test [6]. Besides, the inhibition was 4.42% in test [7]; 0.98% in [8]; 2.5% in [9]; 0.18% in test [10]; 0.85% in test [11]; -2.01% in test [12]. Also, the inhibition in test [13] was -3.6%; in test [14] it was 0.78%; in test [15] it was 1.96%; in [16], 0.25%; in test [17] it was 2.99%; in test [18], 2.58%. For the same compound, the inhibition in test [19] is 2.46%; in test [20] it was -1.6%.
Take `CCS(=O)(=O)c1ccc(OC)c(Nc2ncc(-c3ccccc3Cl)o2)c1`: the inhibition in test [1] stood at 0.91%; in test [2], 0.64%; in test [3], 3.28%; in [4], 7.68%; in test [5], 12.2%; in test [6], 2.55%. The inhibition in [7] is 5.3%; in test [8], 1.24%; in test [9] it was 1.41%; in test [10] it was 5.31%; in test [11] it was -0.19%; in [12] it was -0.98%. For the same compound, the inhibition in test [13] is 0.67%; in [14], -0.1%; in test [15], -1.53%; in test [16], 2.13%; in test [17] it was 1.67%; in [18], 3.2%. Besides, the values for the inhibition in test [19] and in test [20] were -6.4% and -0.2%, respectively.
Turning to `CN(C)CCOc1ccc(-c2cc(-c3ccc4c(c3)CCC4=NO)c(-c3ccncc3)o2)cc1`, the inhibition in [1] is 1.25%; in test [2], -6.42%; in [3], -1.92%; in test [4] it was -0.58%; in [5], 0.13%; in test [6] it was -0.55%. Further, the inhibition was 1.57% in [7]; -1.01% in test [8]; -2.49% in [9]; -0.25% in test [10]; -0.32% in test [11]; -1.96% in test [12]. For the same compound, the inhibition in [13] was -0.37%; in [14] it was -0.14%; in test [15] it was 1.74%; in test [16], 2.02%; in [17], 6.39%; in test [18], 3.66%. Moreover, the inhibition in test [19] was 2.02%; in [20], -0.35%.
Turning to `COc1cc(Nc2ncc3c(C)nc(-c4cccc(C(F)(F)F)c4)n3n2)cc(OC)c1OC`, the inhibition in test [1] is 7.25%; in test [2] it was -0.69%; in test [3], 3.15%; in test [4], 1.25%; in [5], 6.99%; in test [6], 3.99%. Besides, the inhibition is 8.89% in [7]; -0.83% in [8]; 1.78% in test [9]; 0.21% in test [10]; 1.38% in test [11]; -1.06% in test [12]. Further, the inhibition in test [13] is 1.6%; in test [14] it was 1.32%; in test [15] it was 0.9%; in test [16] it was 1.18%; in test [17], -1.04%; in [18], 7.16%. For the same compound, the inhibition worked out at 1.45% in [19] and 2.98% in [20].
For the compound `O=C(Nc1n[nH]c2nc(-c3ccc(O)cc3)c(Br)cc12)C1CC1`, the inhibition in [1] is 5.57%; in test [2] it was -1.04%; in test [3], 7.81%; in [4] it was 6.42%; in test [5] it was 16%; in [6], 11.1%. Further, the inhibition was 38.8% in test [7]; 8.19% in test [8]; 32.6% in test [9]; 1.76% in [10]; 16.6% in [11]; -0.67% in [12]. Besides, the inhibition in [13] is 0.36%; in [14] it was 6.93%; in test [15] it was 6%; in test [16] it was 3.58%; in [17], 6.8%; in test [18] it was -5.7%. The figures for the inhibition in test [19] and in test [20] were 3.27% and -0.06%, respectively.
